HCMV antiviral – blocks human cytomegalovirus replication; actives 4.5% (n = 410,000); AID 1259415; HFF cells, HCMV-luciferase reporter, 72 h; stronger effect = lower value; activity change, negative = inhibition, % at 57.5 µM; in the data active = activity change below about -60%; inconclusive = no clear call, values can overlap the other calls; inactive = above about -39%
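After 16 h attachment at 37C, HFF cells received test compound and HCMV-luciferase (1 PFU/cell); reporter luminescence read 72 h later, data normalized against buffer-only and known inhibitor Salinomycin.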
Pf growth 48h – inhibits P. falciparum growth in the first generation, 48 h; P. falciparum luciferase growth in erythrocytes, 48 h; Potency, µM (doses to about 28.7 µM), actives largely listed as inhibitors; actives 5.9% (n = 310,000)
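Luciferase-expressing P. falciparum in infected erythrocytes (2% hematocrit, 0.1% parasitemia final) in RPMI 1640/0.5% Albumax were exposed to compound for 48 hours at 37 C, 5% CO2; growth read as luminescence.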
Shiga toxin inh – Shiga toxin inhibition | Vero cells, Shiga toxin protein synthesis inhibition reporter | inhibition, % at 38.7 µM | actives 9.2% (n = 290,000); in the data active = inhibition mostly above about 28%, no sharp cut-off; inactive = mostly below about 43%
Cycloheximide cs – counter-screen for Shiga toxin inhibitors: cycloheximide protein synthesis inhibition | cell reporter, cycloheximide protein synthesis inhibition counterscreen | max response, % | actives 12% (n = 300,000) | AID 2314; in the data active = max response mostly above about 13%, no sharp cut-off; inactive = mostly below about 14%; also: read at 38.3 µM for the half of the compounds with a filed dose
Pf growth 96h – P. falciparum growth inhibition at 96 hour, primary screen for plastid delayed-death inhibitors | AID 504834 | Potency, µM (series often up to 28.7 µM), actives largely listed as inhibitors | actives 6.9% (n = 320,000) | P. falciparum luciferase reporter growth, 96 h
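Readout is luminescence from an integrated firefly luciferase in P. falciparum. Red cells, 2% hematocrit and 0.05% parasitemia final, were cultured with compound through two parasite generations (96 hours) at 37 C, 5% CO2.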
Numbers stand for hits; - = inactive; ? = inconclusive; . = not tested or not shown; ! = not confirmed by another sample; [ ] = another dose, or the depositor's remark. Hits are enriched below; roughly 20% of the tested compounds scored in any of these assays. Unless noted, calls follow the shape of the dose curve; as a rule, active = well fitted inhibition curve with a large enough effect; inconclusive = small, poorly fitted or top-dose-only effect, or another doubt; inactive = no such curve, though single readings can be large or run the other way.

SMILES	HCMV antiviral	Pf growth 48h	Shiga toxin inh	Cycloheximide cs	Pf growth 96h
O=C(O)c1ccc(CSc2nnc(-c3ccco3)o2)cc1	-	.	-	-	-
CCOc1ccc(S(=O)(=O)N2CCC(C(=O)NCc3ccccn3)CC2)cc1	-	-	-	-	?
CCCCNC(=O)CS(=O)Cc1nc(-c2ccc(C)cc2)oc1C (stereo not given)	-	.	-	-	-
Cc1ccc(Nc2nc(N)nc(CSC(=S)N3CCOCC3)n2)cc1	-	-	96	46	-
O=C(CN1CCN(C(C(=O)Nc2ccc(F)cc2)c2ccccc2)CC1)NC1CC1 (stereo not given)	-	?	.	.	14.7µM
CCOC(=O)CC1=NN(c2ccccc2)C(=O)C1	?	-	-	-	-[5.75 µM]
O=C(NCCC1=CCCCC1)c1ccc2c(c1)N(Cc1cccc(Cl)c1)C(=O)c1ccccc1S2(=O)=O	-	.	.	.	.
COc1ccccc1-c1nnc(SCC(=O)c2c(N)n(C3CC3)c(=O)[nH]c2=O)n1C	-	?	.	.	11.7µM
c1ccc(C2CC(c3cccs3)=NN2c2ccccc2)cc1 (stereo not given)	-	10µM	94	33	10µM
O=C(CSc1nnc(CNc2ccc(F)cc2)n1Cc1ccccc1)NCc1ccco1	-	?	-	-	?
Cc1ccc(CSc2nnc3nc(C)cc(C)n23)cc1	-84	?	-	-	.
CCOC(=O)Cc1csc(NC(=O)/C=C/c2ccccc2Cl)n1	-	-	71	38	-
C[C@]12CC[C@@H]3c4ccc(OC(=O)c5ccccc5)cc4CC[C@H]3[C@@H]1CC[C@@H]2O	-	?	-	-	8.28µM
CCN(CC)/C(Sc1ccccc1)=C(/C(Cl)=C(Cl)Cl)[N+](=O)[O-]	?	-	-	24.3	?
CCOc1ccc(NC2CCCCC2NS(=O)(=O)c2ccccc2)cc1 (stereo not given)	-	-	-	-	-
CCOC(=O)c1c(S(=O)(=O)NCC(=O)Nc2ccc(C)c(Cl)c2)c(C)n(C)c1C	-	.	.	.	.
O=C(Nc1ccc2nc(-c3ccccc3)oc2c1)c1ccco1	-	?	47.1	29.0	-
Nc1ncnc2c1ncn2[C@@H]1O[C@H](CNC(=O)[C@@H]2C[C@H](F)CN2)[C@@H](O)[C@H]1O	-	.	.	.	.
Cn1c(=O)c2c(nc(NCc3ccco3)n2Cc2ccccc2Cl)n(C)c1=O	-	-	-	-	-
Cc1cc(Oc2ccc(-c3ccccc3)cc2)nc(N2CCOCC2)n1	-	?	-	-	?
Cc1ccc(Sc2ncccc2COC(=O)Nc2c(C)cccc2C)cc1	-	?	-	-	7.38µM
COc1cc(CNCc2ccccn2)ccc1OCc1ccccc1Cl	-67	?	-	13	?
Cc1ccccc1C(=O)Nc1ccc(N2CCN(C(=O)c3ccco3)CC2)cc1	-	-	-	-	?
COc1ccc(C)cc1S(=O)(=O)NNc1nc(C)cc(C)n1	-	.	.	.	.
Cc1cc(C)c2nc(N3CCC(C(=O)NCCCN4CCCCC4)CC3)sc2c1	-103.3	.	-	-	.
SMILES	HCMV antiviral	Pf growth 48h	Shiga toxin inh	Cycloheximide cs	Pf growth 96h
OC[C@@H]1CN(Cc2cccs2)C[C@H](n2cnc3c(N4CCOCC4)ncnc32)O1	-	.	.	.	.
Clc1ccc(OCc2nnc(-c3ccccc3Br)o2)c(Cl)c1	-	-	83	39	?
O=C(CSc1nc2ccccc2o1)N1c2ccccc2Sc2ccccc21	-	?	-	-	-
O=C(O)CC(Cc1ccc(Br)cc1)C(=O)O (stereo not given)	-	-	-	-	?
CSc1ccccc1NC(=O)COc1ccc(Cl)cc1Cl	?	-	43	17	?
CC1CCCCC12NC(=O)N(CC(=O)Nc1sc3c(c1C(N)=O)CCC3)C2=O (stereo not given)	-	.	-	-	10µM
CCN1CCN(C(c2ccccc2Cl)c2sc3nc(-c4ccco4)nn3c2O)CC1 (stereo not given)	-	.	.	.	.
O=C(CCc1ccccc1)NC(=S)Nc1cccc(C(=O)O)c1	-	-	102.9	58.2	-
O=C(NCCN1CCNCC1)c1ccccn1	-	-	101	-	-
O=C(CCl)Nc1ncc(S(=O)(=O)c2ccc([N+](=O)[O-])cc2)s1	-	.	.	.	.
CC1(C)Cc2nc3nc(SCC(=O)NCc4ccccc4)n(-c4ccccc4)c(=O)c3cc2CO1	.	-	-	-	?
Cc1cccc(NC(=O)CSc2nnc(CNC(=O)c3ccc(S(=O)(=O)N(C)C)cc3)n2-c2cccc(C)c2)c1	-	?	-	-	7.4µM
CC(NC=C1C(=O)OC(C)(C)OC1=O)C(=O)O (stereo not given)	-	-	-	-	9.28µM
Cc1ccc(C(=O)c2oc3ccccc3c2NC(=O)c2cc(-c3ccccc3)on2)cc1F	-	.	.	.	.
COc1cc2ccccc2cc1C(=O)NCC(c1cccs1)N(C)C (stereo not given)	-	-	87	37	-
Cc1[nH]c2ccc(C(=O)OC(C)C(=O)NC3CCCCC3C)cc2c1C (stereo not given)	-	4.65µM	.	.	?
COc1ccc(C2/C=C\CN(C(=O)CC(C)(C)C)C(C)C(=O)N2Cc2ccc(F)cc2)cc1 (stereo not given)	.	.	-	-	.
CCc1ccccc1NC(=O)Cc1ccc(-n2c(C)nc3cccnc32)cc1	-	.	.	.	.
O=C(Nc1ccc(OC(F)(F)F)cc1)c1ccc2ccccc2n1	-	-	-	41.9	-
Cc1oc2c(Cl)c(Cl)c(O)c(CN(C)C)c2c1C(=O)c1ccc(Cl)cc1	-69	?	-	-	-
CCC(C)NC(=O)Cn1c(=O)c2cccn2c2ccc(F)cc21 (stereo not given)	-	.	.	.	.
COc1cc(C2C3=C(COC3=O)Oc3cc4c(cc32)OCO4)cc(OC)c1OC (stereo not given)	-84.2	.	.	.	.
CC(C)C(=O)N(Nc1nc2ccccc2s1)C(=O)C(C)C	-	-	-	-	-
CC1(C)CC(=O)C2=C(C1)Nc1ccccc1NC2c1ccc([N+](=O)[O-])cc1 (stereo not given)	-	.	.	.	.
Cc1cc(-c2nc(-c3ccncc3)no2)ccc1[N+](=O)[O-]	-	.	88	33	-
O=Nc1c(-c2c(O)[nH]c3cc(Br)ccc23)[nH]c2ccccc12	-68	4.1µM	30	30	4.7µM
O=C(CCc1nc2ccccc2s1)OCC(=O)c1ccc[nH]1	-	-	-	-	-
S=C(NCC1CCCO1)Nc1ccc(Cl)c(Cl)c1 (stereo not given)	-	-	50	-	-
FC(F)(F)c1ccccc1-n1ccnc1	-	?	.	.	-
COc1cccc(C2CC(=O)Nc3cc(C)c(C)cc32)c1 (stereo not given)	-	.	.	.	.

From PubChem
